Screening data deposited in PubChem by National Center for Advancing Translational Sciences (NCATS).
Only some compounds are listed: those with a hit (about 10% of all), similar ones and a draw of the others.
GLS inh: qHTS for Inhibitors of Glutaminase (GLS); 0.21% of 410,000 active; GLS enzymatic activity, qHTS titration; AID 624170, 2012; Glutaminase kidney isoform, mitochondrial (Homo sapiens), O94925; Potency, µM (series often up to 45.5 µM), hits mostly inhibitors
Target sequence (O94925 whole entry, looked up, canonical isoform): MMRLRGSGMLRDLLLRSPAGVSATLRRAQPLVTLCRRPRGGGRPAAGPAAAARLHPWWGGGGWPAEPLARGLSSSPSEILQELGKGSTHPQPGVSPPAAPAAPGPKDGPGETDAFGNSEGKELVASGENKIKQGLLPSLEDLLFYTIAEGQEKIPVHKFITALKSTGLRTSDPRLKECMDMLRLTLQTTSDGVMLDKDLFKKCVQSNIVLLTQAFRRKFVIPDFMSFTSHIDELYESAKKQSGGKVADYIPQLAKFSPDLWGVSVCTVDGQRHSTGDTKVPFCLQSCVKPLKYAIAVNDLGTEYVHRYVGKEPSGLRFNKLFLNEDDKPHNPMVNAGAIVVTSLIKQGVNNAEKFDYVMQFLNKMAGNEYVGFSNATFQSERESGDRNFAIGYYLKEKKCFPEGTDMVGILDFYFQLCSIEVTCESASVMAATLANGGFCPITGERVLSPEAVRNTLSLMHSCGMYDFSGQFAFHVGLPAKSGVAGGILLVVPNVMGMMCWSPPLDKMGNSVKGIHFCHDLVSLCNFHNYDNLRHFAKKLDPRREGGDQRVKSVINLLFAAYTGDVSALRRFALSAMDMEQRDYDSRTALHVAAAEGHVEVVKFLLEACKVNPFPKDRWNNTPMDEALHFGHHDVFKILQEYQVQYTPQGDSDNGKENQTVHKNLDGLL
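Read-out is an Amplex red fluorescence increase coupled through glutamate oxidase and HRP, measured before and after 30 min room-temperature incubation. hKGA is in 45 mM KH2PO4 (pH 8.2) with 0.02% Tween-20; glutamine added as 1mM solution.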
BAZ2B block: qHTS Assay for Inhibitors of BAZ2B; 4.4% of 360,000 active; AlphaScreen BAZ2B-H3K14Ac peptide displacement; Potency, µM (series often up to 114 µM), most hits filed as inhibitors; AID 504333, 2011; note: nearly all actives have a fitted effect of over 60% in size
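AlphaScreen displacement of biotin-H3(5-23)K14Ac peptide (50 nM final) from BAZ2B (50 nM final) in PBS pH 7.4, 0.01% Tween-20; complex preformed 30 min RT, then compounds (top 110 uM) 30 min RT, beads 20 min dark.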
G9a block: qHTS Assay for Inhibitors of Histone Lysine Methyltransferase G9a | Histone-lysine N-methyltransferase EHMT2 (Homo sapiens), Q96KQ7 | G9a H3K9 monomethylation, AlphaScreen, 2 h | Potency, µM (series often up to 102 µM), usual class: inhibitors | 8.8% of 350,000 active | AID 504332, 2011; note: nearly all actives have a fitted effect of over 75% in size
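Using a bead-based AlphaScreen, monomethylated H3K9 product from 2 h room-temperature reactions (G9a 20 nM, peptide 500 nM, SAM 20 uM) was detected with 0.5 ug/mL rabbit anti-H3K9me1 antibody.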
HP1b chromo inh: HTS for Inhibitors of HP1-beta Chromodomain Interactions with Methylated Histone Tails. Chromobox protein homolog 1 (Homo sapiens), P83916. AlphaScreen HP1-beta / biotin-H3K9me3 peptide binding. Potency, µM (doses to about 114 µM), actives largely listed as inhibitors. 0.56% of 390,000 active. AID 540317, 2011; note: nearly all actives have a fitted effect of over 70% in size
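HP1-beta protein (50 nM final) preincubated 30 min at room temperature with biotinylated H3(1-18)K9me3 peptide (50 nM) in PBS pH 7.4, 0.01% Tween-20, then compound added for 30 min. AlphaScreen streptavidin donor/nickel chelate acceptor beads (10 ug/mL final), 30 min dark, luminescence read.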
JMJD2A Tudor inh: qHTS Assay for Inhibitors of JMJD2A-Tudor Domain. AlphaScreen JMJD2A-Tudor / H3K4me3 peptide binding. Potency, µM (series often up to 114 µM), most hits filed as inhibitors. 4.4% of 390,000 active. AID 504339, 2011; note: nearly all actives have a fitted effect of over 50% in size
Each line names hits and unclear results; the compound was inactive in the other large screens. Calls come from the whole dose curve; as a rule, active = well fitted curve in the direction sought with a large enough effect; inconclusive = small, poorly fitted or top-dose-only effect, or another doubt; inactive = no such curve, though single readings can be large; an effect the other way counts as inactive or inconclusive.

CC/C(=N/Nc1cccc(C)c1)c1cnnc(SC)n1	G9a block 7.1µM, JMJD2A Tudor inh 56µM
COc1cc(C(O)c2nc(-c3ccccc3)cs2)ccc1F (stereo not given)	none (no result: BAZ2B block, G9a block, HP1b chromo inh, JMJD2A Tudor inh)
O=C(OCC(=O)C12CC3CC(CC(C3)C1)C2)c1ccccc1O	none (no result: BAZ2B block, G9a block)
COc1ccc(C=NNc2nc3ccccc3s2)cc1	none (no result: BAZ2B block, G9a block)
O=C(Nc1ccccc1C(=O)NC(Cc1c[nH]c2ccccc12)C(=O)O)c1ccco1 (stereo not given)	none
O=C(NC(=S)Nn1cnnc1)c1cccc(Br)c1	G9a block 11µM
C=C(C)C(=O)Nc1cccc(C2=NOC3(C2)C[C@H](C(N)=O)N(C(=O)c2ccccc2)C3)c1 (stereo not given in full)	BAZ2B block 44.7µM, G9a block inconclusive, HP1b chromo inh inconclusive, JMJD2A Tudor inh 22.4µM
C=CCN1CCN(C(c2cc(OC)ccc2OC)c2nnnn2CC2CCCO2)CC1 (stereo not given)	G9a block 13µM (no result: BAZ2B block)
CCCCN(CCCC)S(=O)(=O)c1ccc(NC(=O)Cc2cccs2)cc1	BAZ2B block inconclusive, JMJD2A Tudor inh 45µM
N#CC(C#N)=C1C=CC=CN1/C(=C\c1ccco1)C(=O)c1ccc(Br)cc1	BAZ2B block inconclusive, G9a block 11.2µM, JMJD2A Tudor inh inconclusive
Cc1nc(SCc2ccc(C#N)cc2)n[nH]1	none (no result: G9a block)
O=C(CSc1nc2ccccc2o1)N1CCN(C(=O)c2ccco2)CC1	none
Cc1cccc(OCC(=O)OCC(=O)N(CC(C)C)c2c(N)n(Cc3ccccc3)c(=O)[nH]c2=O)c1C	none
CC(=O)c1ccc(OCCCN2CCCCC2)cc1	BAZ2B block 50µM, G9a block 3.5µM, HP1b chromo inh inconclusive, JMJD2A Tudor inh 2.2µM
O=C(CNC(=O)c1ccccc1C(=O)O)c1ccccc1	G9a block 20µM
CCN(Cc1ccccc1)S(=O)(=O)c1ccc(C(=O)Nc2nnc(C)o2)cc1	BAZ2B block inconclusive
O=C(NCCCc1ccccc1)C1CCN(c2nnc(-n3cccc3)s2)CC1	G9a block inconclusive
CC1CCCN(Cc2c(O)ccc3c(=O)c(-c4ccccc4Cl)c(C(F)(F)F)oc23)C1 (stereo not given)	none
Cc1cccc(-c2cc3nc(C)cc(NCCCn4ccnc4)n3n2)c1	BAZ2B block 18µM, G9a block inconclusive
S=C(Nc1ccc2nccnc2c1)N1CCOCC1	G9a block 44.7µM
COc1cc2[nH]c(=S)n(CCN3CCOCC3)c(=O)c2cc1OC	BAZ2B block inconclusive, G9a block inconclusive, JMJD2A Tudor inh 32µM
CCCN1CCN(CCCNC(=O)c2c(C)nn(-c3ccc(F)cc3)c2-n2cccc2)CC1	none
COC1=C/C(=C/c2c(N)n3nc(CC(=O)N4CCCC4)sc3nc2=O)C=CC1=O	G9a block inconclusive
O=C(/C=C\c1ccc(O)c(O)c1)O[C@@H]1C[C@](O)(C(=O)O)C[C@@H](O)[C@@H]1O	G9a block 0.35µM (no result: GLS inh, BAZ2B block, HP1b chromo inh, JMJD2A Tudor inh)
OCCn1nc2c3ccccc3nc-2n(-c2ccccc2)c1=S	G9a block 25µM
Cc1nc(-n2nnc(CO)c2CO)nc2c1CCC2	none
c1nc(NCC2(N3CCOCC3)CCCCC2)c2ccsc2n1	G9a block inconclusive
CC(C)(Cc1cccc(CC(C)(C)C(=O)O)c1)C(=O)O	none
CC1CN(C(=O)/C=C/c2ccccc2[N+](=O)[O-])CC(C)O1 (stereo not given)	JMJD2A Tudor inh 10µM
CC(OC(=O)c1cccc(S(=O)(=O)N2CCCCCC2)c1)C(=O)Nc1ccc(S(N)(=O)=O)cc1 (stereo not given)	G9a block 50µM
CN(C)c1ccc(C2C=C(c3ccc(Cl)cc3OC(F)F)Nc3ncnn32)cc1 (stereo not given)	BAZ2B block inconclusive, G9a block 35.5µM, JMJD2A Tudor inh 44.7µM
COc1ccc(C(=O)NC(c2ccc(Cl)cc2)c2cc(Cl)c3cccnc3c2O)cc1 (stereo not given)	none
COCCCN=CC1=C(O)CC(c2ccccc2)CC1=O (stereo not given)	none
CCn1c(-c2ccccc2SC)n[nH]c1=S	G9a block 14µM, JMJD2A Tudor inh inconclusive
C/C(=N\NC(=O)c1cccc2ccccc12)c1ccccn1	BAZ2B block 16µM, JMJD2A Tudor inh 56µM (no result: G9a block)
Cc1ccc(NC(=O)CCl)cc1S(=O)(=O)N1CCCCCC1	G9a block inconclusive (no result: BAZ2B block)
CN(C)C(N)=NCCC[C@H](N)C(=O)O	JMJD2A Tudor inh 89µM (no result: BAZ2B block)
C[C@@H]1CCC[C@]2(O[C@@H](CCO)C[C@H](O)[C@H]2O)O1	none (no result: BAZ2B block, G9a block)
Cn1c(CN(O)S(=O)(=O)c2ccc(Cl)cc2)nnc1C(F)(F)F	G9a block 10µM
CCOc1cc(C2c3c(oc4cc(C)cc(C)c4c3=O)C(=O)N2CCO)ccc1O (stereo not given)	none
CC(C)c1ccc(S(=O)(=O)/N=C2\C=C(NS(=O)(=O)c3ccccc3)C(=O)c3ccccc32)cc1	BAZ2B block 7.1µM, G9a block 6.3µM, HP1b chromo inh 20µM, JMJD2A Tudor inh 28µM
Cc1coc2c(C)c3oc(=O)c(CCC(=O)NCCCn4ccnc4)c(C)c3cc12	none
Nc1c(C(=O)CCC(=O)O)oc2ccc(Cl)cc12	G9a block 56µM
Cc1cc(Br)ccc1NC(=O)c1sc2nc3n(c(=O)c2c1C)CCCC3	BAZ2B block 18µM, G9a block 13µM, JMJD2A Tudor inh 79µM
Clc1cccc(CNCCCSc2ncccn2)c1Cl	none (no result: G9a block)
Cc1nn(Cc2ccc(Cl)cc2)c2sc(C(=O)O)cc12	G9a block 1µM
O=C(c1ccc(N2CCOCC2)c([N+](=O)[O-])c1)N1CCN(c2ccccc2)CC1	none (no result: BAZ2B block, G9a block)
Cc1cc(NCCCn2ccnc2)n2ncc(-c3ccc(Cl)cc3)c2n1	BAZ2B block inconclusive, JMJD2A Tudor inh inconclusive
COc1ccc(-c2cn3c(C)c(C(=O)Nc4ccncc4)sc3n2)cc1	G9a block 12.6µM
Cc1c(Nc2cc(N3CCOCC3)c3nonc3c2[N+](=O)[O-])c(=O)n(-c2ccccc2)n1C	G9a block inconclusive (no result: GLS inh, HP1b chromo inh, JMJD2A Tudor inh)
O=C(O)c1c(C(=O)O)c(-c2ccc(Cl)c(Cl)c2)n2c1CSC2	G9a block 45µM
CN(C1=C(N2CCCCC2)C(=O)c2ccccc2C1=O)c1ccccc1	BAZ2B block 2.8µM, G9a block 3.5µM, HP1b chromo inh inconclusive, JMJD2A Tudor inh 4µM
